Screening results as filed in PubChem BioAssay.
Compounds with a hit are over-represented: about 6.5% of the library has one in this group of screens.
Vaccinia Venus = qHTS for Stage-Specific Inhibitors of Vaccinia Orthopoxvirus: Venus Reporter Primary qHTS; 330,000 compounds, 0.46% hits; AID 720580, 2013; Vaccinia virus Venus reporter expression, fluorescence; Potency, µM (series often up to 36.5 µM), inactives show at the top dose activity change, negative = inhibition, usual class: inhibitors; calls by dose curve; tested in A549 cells; also: potency is read from the fitted curve at half-maximal effect; nearly all actives have a fitted effect of over 30% in size
LASV entry inh = qHTS for Inhibitors of binding or entry into cells for Lassa Virus. 300,000 compounds, 1.2% hits. Lassa virus pseudotype entry inhibition, cell reporter. Potency, µM (top dose mostly 37.9 µM), for inactives: at the top dose activity change, negative = inhibition, most hits filed as inhibitors; calls by dose curve; tested in HEK293 cells; also: potency is read from the fitted curve at half-maximal effect; nearly all actives have a fitted effect of over 50% in size
FMDV inh = High Throughput Screening for Foot and Mouth Disease Virus Antivirals. FMDV antiviral cell-based qHTS. 410,000 compounds, 1.2% hits. AID 1159524, 2015. Potency, µM (highest dose often 57.9 µM), without a hit: at the highest dose activity change, negative = inhibition, most hits filed as inhibitors; calls by dose curve; tested in HEK293T cells; also: read-out not given here; potency is read from the fitted curve at half-maximal effect; nearly all actives have a fitted effect of over 45% in size
Vaccinia mCherry = qHTS for Stage-Specific Inhibitors of Vaccinia Orthopoxvirus: mCherry Reporter Primary qHTS | Vaccinia virus mCherry reporter infection, fluorescence | Potency, µM (series often up to 36.5 µM), for the others: top-dose activity change, negative = inhibition, most hits filed as inhibitors | 310,000 compounds, 0.63% hits | AID 720579, 2013; calls by dose curve; tested in A549 cells; also: potency is read from the fitted curve at half-maximal effect; nearly all actives have a fitted effect of over 35% in size
Marburg entry inh = qHTS for inhibitors of binding or entry into cells for Marburg Virus; Marburg virus pseudotyped entry inhibition, cell reporter; Potency, µM (highest dose often 37.8 µM), inactives show at the highest dose activity change, negative = inhibition, hits mostly inhibitors; 300,000 compounds, 1.8% hits; AID 540276, 2011; calls by dose curve; tested in HEK293 cells; also: potency is read from the fitted curve at half-maximal effect
HCMV inh = qHTS Assay for inhibitors of the human cytomegalovirus (HCMV) | HFF cells, HCMV-luciferase reporter, 72 h; stronger effect = lower value | activity change, negative = inhibition, % at 57.5 µM | 410,000 compounds, 4.5% hits; in the data active = activity change below about -60%; inconclusive = no clear call, values can overlap the other calls; inactive = above about -39%
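Compounds were evaluated in HFFs infected with an HCMV luciferase reporter virus (MOI 1 PFU/cell). Luciferase in lysates collected 72 h post infection served as the replication measure.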
Starred values were filed as active, the others as inactive; i = inactive; ? = inconclusive; nt = not tested or not shown; ! = not active in a repeat; [ ] = another dose, or the depositor's remark. % is scaled to controls: 0 for no effect and ±100 for the full control effect.

SMILES	Vaccinia Venus	LASV entry inh	FMDV inh	Vaccinia mCherry	Marburg entry inh	HCMV inh
Cc1nc2nc(-c3ccc(F)cc3)cn2nc1C	-8%	nt	-26%	-14%	nt	205
CCCCC[C@]12Cc3cc(OC)c(OC)cc3[C@H](O1)c1c(cc(C)n(-c3ccccc3)c1=O)O2	nt	nt	nt	nt	31%[14.2 µM]	nt
CSc1cccc(CN2CCC(CO)(Cc3cccc(C(F)(F)F)c3)CC2)c1	-27%	-22%	?	-17%	?	?
COc1ccc(C2C(C#N)=C(N)OC3=C2C(=O)CC(C)(C)C3)cc1OC (centres undefined)	-2%	?	-7%	-6%	3%	?
Cc1cc(N)n2ncc(-c3ccccc3)c2n1	-21%	-19%	46%	-10%	?	102
CN1CCN(C2=Nc3cc(Cl)ccc3Nc3ccccc32)CC1	-16%	-14%	-19%	-3%	13µM*!	?
CCC(CO)[n+]1c(C)cc(/C=C2\Sc3ccccc3N2Cc2ccccc2)cc1C (centres undefined)	-30%	?	10µM*	i	?	-100*
Cc1cccc(CC2S/C(=N/c3ccccn3)NC2=O)c1 (centres undefined)	-18%	?	-4%	nt	7%	-65*
Cc1nc2nc(-c3ccccc3)cn2nc1C	-19%	12µM*	nt	-12%	?	104
Cc1cc(C)n(-c2ccc(C(=O)Nc3cc(S(=O)(=O)N(C)C)ccc3Cl)cc2)n1	-15%	?	28µM*	?	?	?
COc1ccc(/C=C2\CCc3ccccc3C2=O)cc1Cn1cccn1	nt	?	-99%	nt	18µM*	?
CC(CNC(=O)c1cc(COc2ccc3ncccc3c2)on1)c1ccccc1 (centres undefined)	-24%	?	?	-7%	?	-76*
COc1cc(O)ccc1CN1CCc2nnc(C(C)NC(=O)c3cc(F)ccc3F)n2CC1 (centres undefined)	-10%	nt	-19%	i	nt	nt
Fc1cccc(Nc2cc3c(cn2)ncn3CC2CC2)c1	nt	nt	nt	nt	nt	-4
CCN1CCN(Cc2ccc(NC(=O)c3cc(NC(=O)c4cc(-c5ccc(OC)cc5)n[nH]4)cc(OC)c3)cc2C(F)(F)F)CC1	10µM*	nt	13%	?	nt	52
CC(=O)N1CCc2cc(S(=O)(=O)NCCC(=O)N3CCN(Cc4ccccc4)CC3)ccc21	nt	?	?	nt	3%	-66*
O=C(COC(=O)/C=C/c1cccs1)NC1CC1	-8%	?	-16%	i	?	-60*
Cc1noc(C)c1COc1ccc(C(=O)Nc2nnc(CC(C)C)s2)cc1	nt	nt	?	nt	nt	-62*
Cc1ccc([N+](=O)[O-])cc1N/C=C/C(=O)c1ccco1	-20%	12µM*	nt	-28%	?	-11
O=C1[C@@H]2[C@H]3[C@H](O)[C@H](O)CC(=NOC[C@@H](O)COCc4ccco4)[C@H]3CC[C@H]2C(=O)N1c1ccc(F)cc1F	nt	nt	nt	nt	14%[14.2 µM]	nt
CCc1ccccc1NC(=O)CSc1nc2c(c(=O)[nH]1)CN(Cc1ccccc1OC)CC2	11%	11%[46.1 µM]	-6%	-2%	17%[46.1 µM]	7
Cc1cc(C(=O)CSc2nncs2)c(C)n1-c1c(C)n(C)n(-c2ccccc2)c1=O	-9%	12%	nt	-14%	18%	-21
N#CC(c1ccc(Cl)cc1)c1ccc2c(C(F)(F)F)cc(C(F)(F)F)nc2n1 (centres undefined)	14µM*	2.8µM*	?	nt	3.2µM*	-106*
CN(c1ccccc1)c1ccc(/C=C/[N+](=O)[O-])cc1	-27%	?	16µM*	-19%	?	-99*
O=C(O)c1cccc(-n2c(/C=C/c3ccc([N+](=O)[O-])cc3)nc3ccccc3c2=O)c1	nt	nt	-20%	nt	nt	-62*
SMILES	Vaccinia Venus	LASV entry inh	FMDV inh	Vaccinia mCherry	Marburg entry inh	HCMV inh
CCOC(=O)Nc1ccc(N2CCOCC2)c(S(=O)(=O)Nc2ccc(Cl)cc2)c1	-6%	?	35%	-28%	10µM*	28
COC(=O)c1ccccc1NC(=O)Cn1cnc2c1c(=O)n(C)c(=O)n2C	0%	-15%	?	-15%	-6%[46.1 µM]	19
CS(=O)(=O)c1ncc(Cl)c(C(=O)N2CCN(c3cccc(Cl)c3)CC2)n1	-10%[7.34 µM]	?	18µM*	-4%[7.34 µM]	?	-101*
CCOc1ccc(NC(=O)CN2CCCC2c2cccs2)cc1S(=O)(=O)N1CCCCC1 (centres undefined)	-20%	?	-7%	-1%	?	?
COc1ccc2cc3[n+](cc2c1OC)CCc1cc2c(cc1-3)OCO2	?	?	?	-17%	?	-96*
COc1ccc(Cn2cnc3cnc(-c4cc(OC)c(OC)c(OC)c4)cc32)cc1OC	nt	nt	nt	nt	nt	39
COc1ccc(OC)c(C(c2nnnn2Cc2ccccc2)N2CCC(C(N)=O)CC2)c1 (centres undefined)	17%	-22%	8%	nt	-17%	9
COC(=O)CSc1nc(N)c(C#N)c(-c2ccc(O)cc2)c1C#N	nt	nt	4µM*	nt	4%	5
O=C(CN1CCC(C(O)(c2ccccc2)c2ccccc2)CC1)Nc1cc(Cl)ccc1Cl	-3%	8.2µM*	nt	-15%	?	55
CC1CCCN(CCS(=O)(=O)c2ccccc2)C1 (centres undefined)	?	9%[46.1 µM]	25%	10µM*	?	6
COC(=O)c1cc(CNC(=O)c2cccc(N(C)C)c2)cc(NC(=O)c2ccccc2Cl)c1	-19%	nt	-3%	-12%	nt	nt
NS(=O)(=O)c1ccc(N=Cc2c(O)[nH]c3ccc4ncsc4c23)cc1	nt	7.1µM*	nt	nt	nt	nt
C=CCNc1nnc(S[C@@H]2CC(=O)N(c3ccc(OC)cc3)C2=O)s1	nt	nt	nt	nt	-8%	nt
COc1cc(C(=O)Nc2ccc3nc4n(c(=O)c3c2)CCCCC4)cc(OC)c1OC	-1%[7.34 µM]	-12%[46.1 µM]	10µM*!	-10%[7.34 µM]	-15%[46.1 µM]	9
CCOc1ccc(NC(=O)CCc2c(C)nc3nc(-c4cc(OC)cc(OC)c4)nn3c2C)cc1	-9%	3%[46.1 µM]	?	-9%	0%[46.1 µM]	10
COCCOC1CCN(C(=O)c2cc(COc3ccc(-n4cncn4)cc3)on2)CC1	-1%	-17%	-23%	-13%	2%	25
O=[N+]([O-])c1ccc(C[n+]2c(-c3ccccc3)cc(-c3ccccc3)cc2-c2ccccc2)cc1	-5%	nt	-23%	i	nt	-63*
CS(=O)(=O)N(CCc1ccccc1)CC(=O)N1CCN(Cc2ccc3c(c2)OCO3)CC1	nt	?	-8%	nt	-24%	?
COc1cc(/C(C)=N/NC(=O)CSc2nncn2C)ccc1OCc1ccccc1Cl	3%	6%	-2%	-11%	1%	11
CCCCN=CN1c2ccccc2-n2cccc2C1c1ccc(CC)cc1 (centres undefined)	nt	nt	nt	nt	nt	52
COc1cc(N)c(Cl)cc1C(=O)N[C@H]1CCN(CCCOc2ccc(F)cc2)C[C@H]1OC	-16%	nt	?	-9%	nt	-94*
N#Cc1cc(N2CCCCC2)c([N+](=O)[O-])cc1C#N	nt	2%	0%	nt	3%	-64*
COC(=O)c1cc(C(=O)OC)n2c(C)cc3ccccc3c12	nt	nt	nt	nt	13%[14.2 µM]	nt
CCCN1CNc2c(c(=O)[nH]c(=S)n2CCc2ccc(C)c(C)c2)C1	-18%	nt	nt	i	nt	nt
